Drawing on PubChem BioAssay (NCATS), this text covers outcome and activity change, negative = inhibition for 40 molecules.

Inconclusive results are not listed. Values without a mark were called inactive. The source made the active and inactive calls. The call rests on the fitted dose curve; in most records, active means well fitted inhibition curve with a large enough effect; inconclusive means small, poorly fitted or top-dose-only effect; inactive means no such curve, though single readings can be large or run the other way.

Sequence of Protein phosphatase 1D (Homo sapiens) (O15297 whole entry, looked up): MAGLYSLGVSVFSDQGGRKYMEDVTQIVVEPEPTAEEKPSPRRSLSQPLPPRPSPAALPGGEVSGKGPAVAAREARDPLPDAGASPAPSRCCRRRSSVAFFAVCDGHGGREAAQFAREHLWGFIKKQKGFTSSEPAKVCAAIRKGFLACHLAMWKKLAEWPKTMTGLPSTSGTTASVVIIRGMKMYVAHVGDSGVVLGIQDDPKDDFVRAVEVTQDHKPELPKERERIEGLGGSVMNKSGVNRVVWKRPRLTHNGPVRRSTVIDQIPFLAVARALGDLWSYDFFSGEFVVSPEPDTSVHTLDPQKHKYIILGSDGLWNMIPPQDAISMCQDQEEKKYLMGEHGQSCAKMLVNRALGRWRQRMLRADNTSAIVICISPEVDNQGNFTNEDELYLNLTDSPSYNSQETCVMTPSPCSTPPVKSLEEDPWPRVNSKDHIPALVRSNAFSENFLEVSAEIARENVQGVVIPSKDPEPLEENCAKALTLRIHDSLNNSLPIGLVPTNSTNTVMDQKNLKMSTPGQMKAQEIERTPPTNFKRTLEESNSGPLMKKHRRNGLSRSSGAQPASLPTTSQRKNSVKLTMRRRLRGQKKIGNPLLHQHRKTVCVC

This test has as its target Protein phosphatase 1D (Homo sapiens) (UniProt O15297). The experiment in a line: RapidFire Mass Spectrometry qHTS Assay for Modulators of WT P53-Induced Phosphatase 1 (WIP1) (AID 1347424). The conditions noted are these: WIP1 dephosphorylation of phosphopeptide, RapidFire MS; series mostly up to 63 µM. From the text: Assay Provider (PI): Nathan Coussens Ph. D.
National Center for Advancing Translational Sciences (NCATS), Rockville, MD
National Institute of Health (NIH), Bethesda, Maryland
WT P53-Induced Phosphatase 1 (WIP1) is a member of the magnesium-dependent serine/threonine protein phosphatase (PPM) family and is induced by P53 in response to DNA damage. In several human cancers, the WIP1 protein is overexpressed, which is generally associated with a worse prognosis. Although WIP1 is an attractive therapeutic target, no potent, selective, and bioactive small-molecule modulator with favorable pharmacokinetics has been reported. Phosphatase enzymes are among the most challenging targets for small molecules because of the difficulty of achieving both modulator selectivity and bioavailability. Another major obstacle has been the availability of robust and physiologically relevant phosphatase assays that are suitable for high-throughput screening.
Here, we describe two orthogonal biochemical WIP1 activity assays that utilize phosphopeptides from native WIP1 substrates. We optimized a RapidFire MS assay to quantify the enzymatically dephosphorylated peptide reaction product in a 384-well format. Additionally, a redshifted Rhodamine-PBP fluorescence assay was optimized in a 1,536-well format to enable real-time WIP1 activity measurements through the detection of the orthogonal reaction product, Pi. We validated these two optimized assays by quantitative high-throughput screening against the National Center for Advancing Translational Sciences (NCATS) Pharmaceutical Collection and used secondary assays to confirm and evaluate inhibitors identified in the primary screen.
SEQUENCE No. (e.g., 1, 2, 3, etc.); […] (e.g., Cells, Incubation, Reagent, etc.); VALUE; DESCRIPTION
1; Reagent; 50 uL; dispensed assay buffer: 0.1% formic acid in water (10 uL : 40 uL) solution in column 1
3; Library Compounds; 63 nL; library compounds in DMSO, columns 3-24
4; Control Compounds; 63 nL; DMSO in wells I-P, columns 1-2, GSK830371 (10 uM, final) in wells A-H, column 2
5; Time; 1 hr; incubation
6; Substrate; 2 uL; VEPPL-pS-QETFS (10 uM) in assay buffer, column 2-24
7; Time; 5 min; incubation
8; Reagent; 2 uL; 0.5% formic acid in water, columns 2-24
9; Reagent; 38 uL; VEPPL-S-QETF*S in 0.1% formic acid, columns 2-24
10; Detection; mass spec; RapidFire mass spectrometry
NOTES (numbers refer to sequence above)
1, 2, 6; dispensed reagent in White Nunc 384-well PP microplates (264573); assay buffer: 50 mM Tris-HCl pH 7.5, 30 mM MgCl2, 1 mM TCEP, 0.1 mM EGTA, 75 ug/mL BSA.
2, 6, 8, 9; Dispensed with BioRaptr (Beckman Coulter)
2, 6, 9; Final concentrations: 10 nM WIP1; 2 uM VEPPL-pS-QETFS; 1 uM VEFFL-S-QETF*S
3 & 4; Kalypsys Pintool transfer (Wako USA), Tip wash sequence: water, DMSO, methanol, 20 sec vacuum dry.
5 & 7; incubation at room temperature
10; RapidFire mass spectrometry read using the Agilent RapidFire 360 (Clausse, 2019)
Clausse V, et al. Physiologically relevant orthogonal assay for the discovery of small-molecule modulators of WIP1 […] in high-throughput screens. J Biol Chem. 2019, 294(46): 17654-17668. doi:10.1074/jbc.RA119.010201
Regarding `CC(C)CCOC(=O)c1ccc(N(C)C)cc1`, the outcome was inactive.

Take `CNCc1ccccc1`: the call was inactive.

For `CN1C(C)(C)CCCC1(C)C`, the molecule was called inactive.

For the molecule `C[N+](C)(C)CC[N+]1(C)Cc2c(Cl)c(Cl)c(Cl)c(Cl)c2C1`, the molecule was called inactive.

In the case of `Cn1cc(C(=O)[C@@H]2CCc3nc[nH]c3C2)c2ccccc21`, the molecule was classed as inactive.

Consider `Cc1c(NC(C)C)c(=O)n(-c2ccccc2)n1C`, for which the molecule was classed as inactive.

For `CCCCCCCCCCOc1cc2c(=O)c(C(=O)OCC)c[nH]c2cc1OCC`, the activity change, negative = inhibition is 14.2% [at 6.17 µM].

Regarding `CC(=O)SC[C@@H](Cc1ccccc1)C(=O)NCC(=O)OCc1ccccc1`, the molecule was classed as inactive.

In the case of `CC1(c2ccccc2)OC(C(=O)O)=CC1=O` (stereo not given), the molecule was classed as inactive.

In the case of `CCCCOC(=O)c1ccc(N)cc1`, the molecule was classed as inactive.

Regarding `Nc1ccncc1N`, the call was inactive.

For the molecule `CCOc1cc(NC(C)=O)ccc1C(=O)OC`, the molecule was classed as inactive.

Turning to `CCOC(=O)OC(C)OC(=O)[C@@H]1N2C(=O)[C@@H](NC(=O)[C@H](N)c3ccccc3)[C@H]2SC1(C)C` (stereo not given in full), the molecule was classed as inactive.

For the molecule `COc1ccc(O)cc1`, the outcome was inactive.

Turning to `O=C(O)Cc1ccc(CCNS(=O)(=O)c2ccc(Cl)cc2)cc1`, the molecule was classed as inactive.

Regarding `Cc1cccc(Nc2ccccc2C(=O)O)c1C`, the call was inactive.

Regarding `Cc1cc(O)cc(C)c1Cl`, the result was inactive.

`COc1ccc(-c2cc(=O)c3c(O)cc(O[C@@H]4O[C@H](CO[C@@H]5O[C@@H](C)[C@H](O)[C@@H](O)[C@H]5O)[C@@H](O)[C@H](O)[C@H]4O)cc3o2)cc1O`: the call was inactive.

In the case of `C[C@@H]1O[C@@H](OC[C@H]2O[C@@H](Oc3c(-c4ccc(O)c(O)c4)oc4cc(O)cc(O)c4c3=O)[C@H](O)[C@@H](O)[C@@H]2O)[C@H](O)[C@H](O)[C@H]1O`, the molecule was called inactive.

As to `CC1CC(OC(=O)c2ccccc2O)CC(C)(C)C1` (stereo not given), the outcome was inactive.

`OC[C@@H](O)[C@@H](O)[C@H](O)[C@H](O)CO`: the result was inactive.

With `CNc1c2c(nn1C)CCCC2`, the molecule was classed as inactive.

`Cn1c([N+](=O)[O-])cnc1COC(N)=O`: the outcome was inactive.

Take `CCCCCCCC(=O)OCC(COC(=O)CCCCCCC)OC(=O)CCCCCCC`: the molecule was classed as inactive.

`COc1ccc(Cc2cnc(N)nc2N)cc1OC`: the outcome was inactive.

Turning to `Cc1ccc2c(c1)c1c3n2CCNC3CCC1` (stereo not given), the result was inactive.

Take `CC[N+](CC)(CC(=O)Nc1c(C)cccc1C)Cc1ccccc1`: the molecule was called inactive.

In the case of `C[C@]1(Cn2ccnn2)[C@H](C(=O)O)N2C(=O)C[C@H]2S1(=O)=O`, the result was inactive.

As for `COc1ccccc1Oc1c(NS(=O)(=O)c2ccc(C(C)(C)C)cc2)nc(-c2ncccn2)nc1OCCO`, the result was inactive.

Consider `O=C(CN1CCNCC1)NC1CCCCC1`, for which the result was inactive.

`CC(C)=CCC/C(C)=C/CO`: the result was inactive.

For the molecule `CCCC(O)C(CC)CO` (stereo not given), the call was inactive.

For `O=C(NCCCN1CCOCC1)c1ccc(Cl)cc1`, the molecule was called inactive.

In the case of `COc1ccc(C(=O)NCc2ccc(OCCN(C)C)cc2)cc1OC`, the call was inactive.

Regarding `CC(C)CCCC(C)CCCC(C)CCCCC(C)CCCC(C)CCCC(C)C` (stereo not given), the call was inactive.

In the case of `CCOC(=O)[C@H](CCc1ccccc1)N[C@@H](C)C(=O)N1CCC[C@H]1C(=O)O`, the call was inactive.

On to `Cc1cc(=O)[nH]c(=S)[nH]1`, for which the molecule was classed as inactive.

`c1ccc2[nH]ccc2c1`: the molecule was classed as inactive.

In the case of `CC(=O)NS(=O)(=O)c1ccc(N)cc1`, the molecule was called inactive.

On to `NC(=O)CC[C@@H](N)C(=O)O`, for which the call was inactive.
